Assay outcomes (PubChem)
The list is not random: actives were taken first. Their share in the collection is about 2.4%.
Pol kappa inh: DNA polymerase kappa (human) inhibition; purified Pol kappa, fluorescent DNA synthesis assay, 10 min; 400,000 tested, 0.53% active; Q9UBT6; Potency, µM (top dose mostly 107 µM), inactives show at the top dose activity, negative = inhibition, actives largely listed as inhibitors; AID 588579; further: on the % scale 0 is the no-effect control and ±100 the full control effect
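Fluorescent qHTS in 1536-well format: enzyme (10 nM) and compound sat 15 min at room temperature before 50 nM substrate (final) was added. Signal taken at 0 and 10 min; no-enzyme buffer wells were negative controls.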
Pol beta inh: DNA polymerase beta (human) inhibition. Pol beta primer extension/strand displacement, fluorescence kinetic. P06746. AID 485314. 340,000 tested, 1.3% active. Potency, µM (series often up to 114 µM), without a hit: at the top dose activity change, negative = inhibition, most hits filed as inhibitors; further: on the % scale 0 is the no-effect control and ±100 the full control effect
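10 nM enzyme + cpd, 15 min RT; start with substrate 50 nM final; read 0 min and after 10 min RT. Corrected, normalized data; 4-parameter Hill curve fit.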
WRN helicase inh: blocks human WRN helicase | Q14191 | WRN helicase unwinding, fluorescent forked duplex, kinetic | Potency, µM (doses to about 114 µM), for inactives: top-dose activity change, negative = inhibition, hits mostly inhibitors | 360,000 tested, 0.46% active; further: on the % scale 0 is the no-effect control and ±100 the full control effect; nearly all actives have a fitted effect of over 55% in size
Target sequence (Q14191 whole entry, looked up): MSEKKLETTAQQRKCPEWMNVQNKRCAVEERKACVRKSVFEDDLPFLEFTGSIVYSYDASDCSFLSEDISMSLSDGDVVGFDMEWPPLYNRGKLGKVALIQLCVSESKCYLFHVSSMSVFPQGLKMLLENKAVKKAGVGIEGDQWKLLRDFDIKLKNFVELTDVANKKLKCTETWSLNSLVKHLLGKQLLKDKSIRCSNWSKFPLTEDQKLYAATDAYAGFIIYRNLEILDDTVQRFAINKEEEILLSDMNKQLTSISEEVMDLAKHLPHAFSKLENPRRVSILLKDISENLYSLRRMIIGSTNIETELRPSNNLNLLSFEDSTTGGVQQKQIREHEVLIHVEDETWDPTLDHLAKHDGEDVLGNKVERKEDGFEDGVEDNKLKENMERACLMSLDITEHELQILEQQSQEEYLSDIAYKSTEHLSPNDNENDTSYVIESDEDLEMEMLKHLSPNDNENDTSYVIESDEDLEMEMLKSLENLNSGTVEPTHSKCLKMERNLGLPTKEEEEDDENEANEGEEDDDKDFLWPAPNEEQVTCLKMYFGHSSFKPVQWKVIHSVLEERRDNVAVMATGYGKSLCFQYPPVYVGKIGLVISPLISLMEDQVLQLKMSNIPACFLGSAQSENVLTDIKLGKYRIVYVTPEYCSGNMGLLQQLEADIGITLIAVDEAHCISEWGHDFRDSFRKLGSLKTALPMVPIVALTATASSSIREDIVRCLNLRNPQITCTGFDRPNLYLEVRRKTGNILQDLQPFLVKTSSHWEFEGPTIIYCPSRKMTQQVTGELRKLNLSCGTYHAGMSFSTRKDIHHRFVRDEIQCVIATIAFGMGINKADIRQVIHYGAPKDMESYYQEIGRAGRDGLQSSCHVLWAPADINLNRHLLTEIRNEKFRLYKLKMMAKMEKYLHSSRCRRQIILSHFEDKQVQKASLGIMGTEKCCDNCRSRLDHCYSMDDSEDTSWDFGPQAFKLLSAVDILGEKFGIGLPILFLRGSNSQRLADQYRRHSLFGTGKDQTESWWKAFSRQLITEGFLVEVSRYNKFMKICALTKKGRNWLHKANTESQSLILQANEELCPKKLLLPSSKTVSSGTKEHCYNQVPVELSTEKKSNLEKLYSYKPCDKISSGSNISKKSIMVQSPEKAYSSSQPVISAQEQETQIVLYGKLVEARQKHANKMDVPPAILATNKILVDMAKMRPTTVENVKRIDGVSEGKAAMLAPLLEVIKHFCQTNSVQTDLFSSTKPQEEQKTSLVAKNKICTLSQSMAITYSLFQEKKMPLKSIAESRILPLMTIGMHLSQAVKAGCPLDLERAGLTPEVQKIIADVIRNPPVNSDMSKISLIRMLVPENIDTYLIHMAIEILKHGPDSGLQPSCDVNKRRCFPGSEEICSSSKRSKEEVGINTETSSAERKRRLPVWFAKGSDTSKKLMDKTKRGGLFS
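Primary qHTS, 1536-well format. 20 nM WRN + compound, 15 min RT; start with 100 nM forked fluorophore/quencher duplex, 2 mM ATP (final); kinetic read ex 525/em 598 nm.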
FEN1 inh: inhibitors of human flap endonuclease 1. Potency, µM (top dose mostly 114 µM), inactives show at the highest dose activity change, negative = inhibition, most hits filed as inhibitors. 390,000 tested, 0.35% active. Recombinant FEN1 flap cleavage, fluorescence, 15 min; further: on the % scale 0 is the no-effect control and ±100 the full control effect; nearly all actives have a fitted effect of over 65% in size
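Potency values derive from four-parameter Hill fits of normalized qHTS data. The reaction used 10 nM FEN1 preincubated 15 min at room temperature with compound, then 50 nM DNA substrate, read at 0 and 15 min.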
Pol iota inh: blocks human DNA polymerase iota activity; Pol iota fluorescent replication assay, 10 min; Potency, µM (doses to about 115 µM), without a hit: at the highest dose activity, negative = inhibition, most hits filed as inhibitors; 390,000 tested, 1% active
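Pol iota at 10 nM preincubated 15 min with compounds at room temperature; reaction started with fluorescent substrate, 50 nM final. Fluorescence read kinetically at 0 and 10 min; buffer-only wells as negative control.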
Pol eta inh: blocks human DNA polymerase eta activity; recombinant Pol eta, fluorescent DNA replication assay; Potency, µM (titrated, usually from 114 µM), inactives show at the top dose activity change, negative = inhibition, hits mostly inhibitors; 390,000 tested, 1.2% active; AID 588591; further: on the % scale 0 is the no-effect control and ±100 the full control effect
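Pol eta (10 nM) was preincubated with compounds for 15 min at room temperature, after which fluorescent replication substrate (50 nM final) was added to start the reaction. Fluorescence was read kinetically at 0 and 10 min.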
Active calls of the source: *; ? = inconclusive; · = no result given; [ ] = remark or other dose. The call rests on the fitted dose curve; in most records, active means well fitted curve in the direction sought with a large enough effect; inconclusive means small, poorly fitted or top-dose-only effect, or another doubt; inactive means no such curve, though single readings can be large; an effect the other way counts as inactive or inconclusive. Potency means the concentration at half of the fitted maximal effect.

SMILES | Pol kappa inh | Pol beta inh | WRN helicase inh | FEN1 inh | Pol iota inh | Pol eta inh
CC(=O)Nc1ccc(NC(=O)CC2Sc3ccccc3NC2=O)cc1 (configuration not stated) | 8% | 8% | · | 17% | -2% | -3%
CCn1c2ccccc2c2cc(NC(=O)c3ccc(=O)oc3)ccc21 | ? | ? | -6%[11.6 µM] | 16% | 50µM* | ?
CCN(CCO)c1ncnc2c1sc1nc(C(C)C)c3c(c12)CC(C)(C)OC3 | -18% | 18% | -8% | 2% | ? | -10%
O=C(CN1CCN(c2ccccc2F)CC1)c1ccc(O)c(O)c1 | ? | 7% | -8%[11.6 µM] | 7% | 45µM* | ?
CC1CCCC(NC(=O)COC(=O)c2ccc([N+](=O)[O-])o2)C1C (configuration not stated) | -24% | · | 2% | ? | ? | -9%
O=C(Cc1ccccc1Cl)NO | 7% | · | · | -1% | -9% | ·
Cc1ccc(-c2nnc(SCC(=O)NC(C)(C)C)nc2-c2ccc(C)cc2)cc1 | -10%[60.1 µM] | ? | · | 4% | 20% | -13%
Cc1cc(N)cc(C)c1-c1c(Br)cc(N)cc1Br | -8% | · | -3% | -14% | 14% | -25%
COc1ccccc1/C=C/C=N/NC(=O)c1ccc2nc[nH]c2c1 | · | 35µM* | · | · | · | ·
Cc1cccc(C)c1OCC(=O)N/N=C/C=C/c1ccco1 | -11% | -1% | 7% | -4% | -3% | 17%
CC[C@H](C)[C@H](NC(=O)[C@H](CO)NC(=O)[C@H](CC(C)C)NC(=O)[C@H](CO)NC(=O)[C@@H]1CCCN1C(=O)[C@H](CC(N)=O)NC(=O)[C@@H](N)CC(=O)O)C(=O)N[C@@H](CC(=O)O)C(=O)N[C@@H](CC(C)C)C(=O)N[C@H](C(=O)N[C@@H](Cc1ccccc1)C(=O)N[C@@H](Cc1cnc[nH]1)C(=O)N[C@@H](CC(C)C)C(=O)N[C@@H](CC(C)C)C(=O)N[C@@H](CCCNC(=N)N)C(=O)N[C@H](C(=O)N[C@@H](CC(C)C)C(=O)N[C@@H](CC(C)C)C(=O)N[C@@H](CCC(=O)O)C(=O)N[C@@H](CC(C)C)C(=O)N[C@@H](C)C(=O)N[C@@H](CCCNC(=N)N)C(=O)N[C@H](C(=O)N[C@@H](CCC(N)=O)C(=O)N[C@@H](CO)C(=O)N[C@@H](CCC(N)=O)C(=O)N[C@@H](CCCNC(=N)N)C(=O)N[C@@H](CCC(=O)O)C(=O)N[C@@H](CCCNC(=N)N)C(=O)N[C@@H](C)C(=O)N[C@@H](CCC(=O)O)C(=O)N[C@@H](CCC(N)=O)C(=O)N[C@@H](CC(N)=O)C(=O)N[C@@H](CCCNC(=N)N)C(=O)N[C@H](C(=O)N[C@H](C(=O)N[C@@H](Cc1ccccc1)C(=O)N[C@@H](CC(=O)O)C(=O)N[C@@H](CO)C(=O)N[C@H](C(N)=O)C(C)C)[C@@H](C)CC)[C@@H](C)CC)[C@@H](C)O)[C@@H](C)O)[C@@H](C)O | 10%[60.1 µM] | · | · | · | · | ·
CC1CCCC(NC(=O)COC(=O)/C=C/c2ccco2)C1C (configuration not stated) | -26% | · | -4% | -6% | 71µM* | -3%
COC(=O)c1cnn(-c2ccc(C(=O)Nc3ccc(C(C)=O)cc3)cc2)c1N | -9%[60.1 µM] | 10% | · | 17% | 20% | 1%
CC(=O)N1CCOc2ccc(S(=O)(=O)NCc3ccc(F)cc3)cc21 | -42% | 100µM* | -5%[11.6 µM] | 15% | 71µM* | 56µM*
O=C(N/N=C/C=C/c1ccco1)c1ccccc1Cl | 79µM* | 1% | -5%[11.6 µM] | -8% | ? | -5%
CCN(CC)c1ccc(C(=C2C=CC(=[N+](CC)CC)C=C2)c2ccccc2)cc1 | -3% | · | 45µM* | 19% | 8% | -10%
CC1=CC(=O)c2c(O)ccc(O)c2C1=O | · | 1.8µM* | · | · | · | ·
O=[N+]([O-])c1ccc(O)c(Nc2ncnc3ccc(Br)cc23)c1 | -13% | ? | -17% | ? | 30% | -11%
COc1ccc(-c2cc(C(=O)Nc3c(Cl)cccc3Cl)no2)cc1OC | 3% | -2% | · | 3% | 22% | -14%
COc1ccccc1NC(=O)CSc1nc(O)cc(=O)n1-c1ccccc1OC | -37% | ? | -24% | -2% | 40µM* | -5%
CC1(OC(=O)C2CCCC2)C(=O)C=C2C=C3CCCCN3C=C2C1=O (configuration not stated) | ? | 13% | 6% | -3% | ? | ?
CCCCn1c(NS(=O)(=O)c2ccc(C)cc2)c(S(=O)(=O)c2ccccc2)c2nc3ccccc3nc21 | -22% | -27%[57.1 µM] | -19% | -14% | 10µM* | -29%
CSc1nn(CC(=O)Nc2cc(C)ccc2C)c(N)c1S(=O)(=O)c1ccccc1 | 1% | -3% | · | 0% | 6% | -15%
CCOc1ccc(C(=O)c2cn(Cc3ccc(Cl)cc3)c3cc(OC)c(OC)cc3c2=O)cc1 | -4% | 1% | · | 9% | 26% | 5%
Cc1ccc(-c2cc(C(=O)NCCc3ccccc3)c3ccccc3n2)cc1C | 2%[60.1 µM] | 1% | · | 3% | 26% | -19%
SMILES | Pol kappa inh | Pol beta inh | WRN helicase inh | FEN1 inh | Pol iota inh | Pol eta inh
N#Cc1c2c(c(Cl)n3c1nc1ccccc13)CCCC2 | 4% | · | · | -1% | -14% | ·
CCN(CC)c1ccc(C=C2C(=O)OC(c3ccccc3)OC2=O)cc1 (configuration not stated) | -11% | 12% | 50µM* | -3% | 34% | ?
N#Cc1cccc(-c2nc3cnc(N4CCOCC4)nc3n(C[C@H]3CCCO3)c2=O)c1 | -2%[60.1 µM] | · | · | · | · | ·
COc1ccc2c(c1)c(=O)c(C(=O)c1ccccc1)cn2CC(=O)Nc1ccc2c(c1)OCO2 | -7% | -7% | · | -7% | 30% | -12%
Cc1ncnc2nc[nH]c12 | -11% | · | · | -3% | 22% | ·
CC1=C(C)C(=O)C(C(CCCCCC(=O)O)c2ccccc2)=C(C)C1=O (configuration not stated) | -2%[19.4 µM] | · | · | · | · | ·
CC1(C)CC(=O)c2c(oc3ccc(NS(=O)(=O)c4cccc5cccnc45)cc23)C1 | -7% | 0% | -4% | 1% | -13% | -12%
COc1ccc(OC)c(C(c2c(C)[nH][nH]c2=O)c2c(C)[nH][nH]c2=O)c1 | -11% | 37% | 0% | -1% | 28µM* | 0%
CCc1ccc(S(=O)(=O)c2nnn3c2nc(Nc2ccc(NC(C)=O)cc2)c2sccc23)cc1 | -20% | -5% | · | -6% | 79µM* | ?
CC[C@]12c3[nH]c4cc(CCC(=O)N(C)C)ccc4c3CCN1C(=O)[C@@H](CC(=O)NCCC1=CCCCC1)C[C@@H]2C(=O)N1CCN(C(=O)c2ccco2)CC1 | 5% | · | 2% | -3% | 40% | -17%
O=C(Cn1cnc2scc(-c3ccccc3)c2c1=O)NCc1ccco1 | ? | 28µM* | -19% | 5% | 56µM* | 22µM*
Cc1cccn2c(=O)c3cc(C(=O)NCc4ccccc4)c(=N)n(CCOCCO)c3nc12 | -13% | ? | · | -24% | ? | -5%
COc1ccc(NC(=O)/C=C/c2ccc(Br)o2)cn1 | 79µM* | 11µM* | ? | -24% | 16µM* | 50µM*
O=C(Nc1cccc(S(=O)(=O)N2CCOCC2)c1)c1c2c(nc3ccccc13)CCC2 | -38% | 10µM* | -15%[57.1 µM] | -5% | 45µM* | ?
NCCNCCN | 1.1µM* | · | · | · | · | ·
Cc1ccc(-c2nn3c(C)nnc3s2)cc1NC(=O)c1ccc(-c2ccc(Cl)cc2Cl)o1 | ? | 4µM* | ? | 56µM* | ? | ?
COc1cc2ccccc2cc1C(=O)Nc1ccc(O)cc1 | -6% | 22µM* | -14% | 6% | 66% | -3%
O=C(Nc1nnc(S(=O)(=O)N2CCCc3ccccc32)s1)c1ccccc1 | -9% | ? | · | 2% | 23% | ?
COc1cccc(O)c1O | 3.2µM* | · | · | · | · | ·
